Test results taken from PubChem BioAssay (NCATS).
Unmarked numbers belong to inactive results. Inconclusive results are not listed. Where a call stands in place of a potency, no number is given. The source made the active and inactive calls. The call rests on the fitted dose curve; in most records, active means well fitted curve in the direction sought with a large enough effect; inconclusive means small, poorly fitted or top-dose-only effect, or another doubt; inactive means no such curve, though single readings can be large; an effect the other way counts as inactive or inconclusive.

Assays:
[1] = tested on: Nanoluciferase (engineered Oplophorus gracilirostris luciferase); experiment: Primary Nanoluciferase (NLuc) qHTS assay for identification of artifact compounds. (AID 1845222)
Outline: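 Luminescence read-out of secreted NLuc in S16 cell conditioned medium (1:55); compounds tested with 15 min RT preincubation, then Nano-Glo substrate 1:100, 5 min. % inhibition vs no-enzyme and DMSO controls, 4-parameter Hill fit.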

[2] = Primary redox qHTS assay for identification of artifact compounds. (AID 1845223)
Outline: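 Amplex Red (25 uM) and HRP (250 mU/mL) in HBSS, with compounds for 15 min, then 250 uM DTT for 30 min, room temperature, dark. Fluorescence 525/598 nm read; normalized to DMSO and 10 uM DA3003; Hill fit.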

[3] = Quantitative High-Throughput drug screen in 47 multiple myeloma cell lines against the NCATS MIPE library collection: FR4_PLB cell viability assay (AID 1918924; further: nearly all actives have a fitted effect of over 35% in size; further: potency means the concentration at half of the fitted maximal effect)
Outline: (§1)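 Viability readout: CellTiter-Glo luminescence following 5 min room-temperature incubation with reagent. Prior exposure: 48 h, 37C, humidified 5% CO2, 500 cells per well.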

[4] = Quantitative High-Throughput drug screen in 47 multiple myeloma cell lines against the NCATS MIPE library collection: EJM_DSMZ cell viability assay (AID 1918926; further: nearly all actives have a fitted effect of over 30% in size; further: potency means the concentration at half of the fitted maximal effect)
Outline: as §1

[5] = Quantitative High-Throughput drug screen in 47 multiple myeloma cell lines against the NCATS MIPE library collection: AMO1_DSMZ cell viability assay (AID 1918927; further: nearly all actives have a fitted effect of over 30% in size; further: potency means the concentration at half of the fitted maximal effect)
Outline: as §1

[6] = Quantitative High-Throughput drug screen in 47 multiple myeloma cell lines against the NCATS MIPE library collection: JIM3_ECACC cell viability assay (AID 1918963; further: nearly all actives have a fitted effect of over 35% in size; further: potency means the concentration at half of the fitted maximal effect)
Outline: as §1

[7] = Quantitative High-Throughput drug screen in 47 multiple myeloma cell lines against the NCATS MIPE library collection: JIM1_ECACC cell viability assay (AID 1918964; further: potency means the concentration at half of the fitted maximal effect)
Outline: as §1

[8] = Quantitative High-Throughput drug screen in 47 multiple myeloma cell lines against the NCATS MIPE library collection: INA6_PLB cell viability assay (AID 1918965; further: nearly all actives have a fitted effect of over 55% in size; further: potency means the concentration at half of the fitted maximal effect)
Outline: (§2)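 Approved and investigational drugs from MIPE 4.0 were added by pin tool to 500 cells per well. After 48 hours at 37C, ATP-based CellTiter-Glo luminescence indicated remaining viability.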

[9] = Quantitative High-Throughput drug screen in 47 multiple myeloma cell lines against the NCATS MIPE library collection: JJN3_DSMZ cell viability assay (AID 1918966; further: nearly all actives have a fitted effect of over 50% in size; further: potency means the concentration at half of the fitted maximal effect)
Outline: as §1

[10] = Quantitative High-Throughput drug screen in 47 multiple myeloma cell lines against the NCATS MIPE library collection: H1112_PLB cell viability assay (AID 1918967; further: nearly all actives have a fitted effect of over 30% in size; further: potency means the concentration at half of the fitted maximal effect)
Outline: as §1

[11] = Quantitative High-Throughput drug screen in 47 multiple myeloma cell lines against the NCATS MIPE library collection: KMS27_JCRB cell viability assay (AID 1918970); conditions: KMS27 myeloma cells, CellTiter-Glo ATP viability, 48 h; viability (% of DMSO): at 45.8 µM (top of the series); further: nearly all actives have a fitted effect of over 30% in size; further: potency means the concentration at half of the fitted maximal effect
Outline: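 KMS27_JCRB myeloma cells, 500 per well, exposed 48 h at 37 C, 5% CO2 to MIPE 4.0 compounds. Viability from ATP by CellTiter-Glo luminescence, normalized to DMSO (100%) and medium-only (0%) wells.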

[12] = Quantitative High-Throughput drug screen in 47 multiple myeloma cell lines against the NCATS MIPE library collection: Delta47_JCRB cell viability assay (AID 1918925; further: nearly all actives have a fitted effect of over 45% in size; further: potency means the concentration at half of the fitted maximal effect)
Outline: as §1

[13] = Quantitative High-Throughput drug screen in 47 multiple myeloma cell lines against the NCATS MIPE library collection: ARP1_JJKsccF8 cell viability assay (AID 1918928; further: nearly all actives have a fitted effect of over 40% in size; further: potency means the concentration at half of the fitted maximal effect)
Outline: (§3)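 Luminescence from CellTiter-Glo, taken after 5 min at room temperature, reports cellular ATP as viability. Cells (500 per well) had been treated 48 h at 37 °C with MIPE 4.0 compounds, scaled between DMSO and medium-only controls.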

[14] = Quantitative High-Throughput drug screen in 47 multiple myeloma cell lines against the NCATS MIPE library collection: ARD_JJKsccE7 cell viability assay (AID 1918929; further: potency means the concentration at half of the fitted maximal effect)
Outline: as §1

[15] = Quantitative High-Throughput drug screen in 47 multiple myeloma cell lines against the NCATS MIPE library collection: Karpas620_DSMZ cell viability assay (AID 1918959); further: nearly all actives have a fitted effect of over 30% in size; further: potency means the concentration at half of the fitted maximal effect
Outline: as §1

[16] = Quantitative High-Throughput drug screen in 47 multiple myeloma cell lines against the NCATS MIPE library collection: KMM1_JCRB cell viability assay (AID 1918960); further: nearly all actives have a fitted effect of over 30% in size; further: potency means the concentration at half of the fitted maximal effect
Outline: as §3

[17] = Quantitative High-Throughput drug screen in 47 multiple myeloma cell lines against the NCATS MIPE library collection: Karpas417_ECACC cell viability assay (AID 1918961); conditions: Karpas417 myeloma viability, CellTiter-Glo ATP luminescence, 48 h; viability (% of DMSO): at 45.8 µM (top of the series); further: potency means the concentration at half of the fitted maximal effect
Outline: as §2

[18] = Quantitative High-Throughput drug screen in 47 multiple myeloma cell lines against the NCATS MIPE library collection: KHM11_PLB cell viability assay (AID 1918962); further: nearly all actives have a fitted effect of over 35% in size; further: potency means the concentration at half of the fitted maximal effect
Outline: as §1

[19] = Quantitative High-Throughput drug screen in 47 multiple myeloma cell lines against the NCATS MIPE library collection: Karpas25_ECACC cell viability assay (AID 1918968; further: nearly all actives have a fitted effect of over 35% in size; further: potency means the concentration at half of the fitted maximal effect)
Outline: as §1

[20] = Quantitative High-Throughput drug screen in 47 multiple myeloma cell lines against the NCATS MIPE library collection: KMS12BM_JCRB cell viability assay (AID 1918971); further: nearly all actives have a fitted effect of over 35% in size; further: potency means the concentration at half of the fitted maximal effect
Outline: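 Myeloma cells (500 per well) were exposed to MIPE 4.0 compounds by pin transfer and incubated 48 hours at 37C, 5% CO2. Viability was read as ATP by CellTiter-Glo luminescence, normalised to DMSO (100%) and media-only (0%) wells.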

SMILES | Potency [1] | outcome [2] | Potency [3] | Potency [4] | Potency [5] | Potency [6] | Potency [7] | Potency [8] | Potency [9] | Potency [10] | Potency [11] | Potency [12] | Potency [13] | Potency [14] | Potency [15] | Potency [16] | Potency [17] | Potency [18] | Potency [19] | Potency [20]
COc1nc(C)cnc1NS(=O)(=O)c1cccnc1-c1ccc(-c2nnco2)cc1 | inactive | inactive | inactive | inactive | inactive | inactive | inactive | inactive | 1.87 µM (active) | inactive | inactive | – | – | – | – | – | – | – | – | –
O=C(CCCN1CCN(c2ccc(F)cc2)CC1)NC1c2ccccc2CSc2ccccc21 (centres undefined) | inactive | inactive | – | – | 6.62 µM (active) | – | – | 4.69 µM (active) | – | 7.43 µM (active) | 5.9 µM (active) | 5.26 µM (active) | 3.72 µM (active) | 3.32 µM (active) | 6.62 µM (active) | 4.69 µM (active) | 8.33 µM (active) | 4.18 µM (active) | 3.32 µM (active) | 11.8 µM (active)
CN1c2ccccc2C(=O)N2CCc3c([nH]c4ccccc34)C21 (centres undefined) | inactive | inactive | inactive | inactive | inactive | 23.5 µM (active) | inactive | – | – | – | inactive | 26.4 µM (active) | – | inactive | inactive | inactive | – | – | 23.5 µM (active) | –
c1ccc(CNc2nc(N3CCOc4ccccc43)nc3c2CCCC3)cc1 | inactive | inactive | inactive | – | 16.6 µM (active) | – | – | – | inactive | inactive | – | – | – | 20.9 µM (active) | inactive | – | – | – | – | –
Cn1c(=O)c(-c2c(Cl)cccc2Cl)cc2cnc(Nc3cccc(C(=O)O)c3)nc21 | inactive | inactive | 5.26 µM (active) | – | 0.469 µM (active) | inactive | 0.0264 µM (active) | – | – | – | 0.526 µM (active) | inactive | – | 0.469 µM (active) | – | 0.209 µM (active) | 0.059 µM (active) | – | inactive | –
Cc1ccccc1-n1c(Cn2nc(-c3cccc(O)c3)c3c(N)ncnc32)nc2cccc(C)c2c1=O | inactive | inactive | 8.33 µM (active) | – | 0.372 µM (active) | 3.72 µM (active) | 1.18 µM (active) | 1.05 µM (active) | – | 2.64 µM (active) | 0.469 µM (active) | 2.96 µM (active) | 3.32 µM (active) | 1.05 µM (active) | 0.833 µM (active) | 0.935 µM (active) | 4.18 µM (active) | 18.7 µM (active) | 2.64 µM (active) | 8.33 µM (active)
CCn1c(-c2nonc2N)nc2cncc(CNC3CCNCC3)c21 | inactive | inactive | inactive | inactive | – | 2.96 µM (active) | – | 5.9 µM (active) | 5.26 µM (active) | – | 2.09 µM (active) | – | 10.5 µM (active) | – | – | – | – | 2.64 µM (active) | 8.33 µM (active) | inactive
Cc1nc(C(=O)NCC(=O)O)c(O)c2ccc(Oc3ccccc3)cc12 | inactive | inactive | – | inactive | – | inactive | – | inactive | – | inactive | – | inactive | inactive | – | inactive | – | – | – | inactive | –
CCN(CCO)CCCOc1ccc2c(Nc3cc(CC(=O)Nc4cccc(F)c4)[nH]n3)ncnc2c1 | inactive | inactive | inactive | inactive | 0.187 µM (active) | inactive | – | 0.0743 µM (active) | – | – | 0.0083 µM (active) | – | – | inactive | inactive | inactive | 0.469 µM (active) | inactive | inactive | 0.209 µM (active)
COc1ccc(-c2nc3ccc(C4=NNC(=O)CC4C)cc3[nH]2)cc1 (centres undefined) | inactive | inactive | inactive | – | inactive | inactive | inactive | – | – | – | – | – | inactive | inactive | inactive | inactive | – | – | – | inactive
O=C1C(c2c(O)[nH]c3ccccc23)=Nc2ccccc21 | inactive | inactive | 14.8 µM (active) | – | – | inactive | – | inactive | 6.62 µM (active) | – | inactive | – | 6.62 µM (active) | – | – | – | – | inactive | 6.62 µM (active) | 5.9 µM (active)
O=C(CC12CC3CC(CC(C3)C1)C2)Nc1cccc2nc(NCCNCCO)ccc12 | inactive | – | – | 11.8 µM (active) | 20.9 µM (active) | 9.35 µM (active) | – | 9.35 µM (active) | 9.35 µM (active) | 7.43 µM (active) | 18.7 µM (active) | 2.64 µM (active) | – | – | – | – | 1.48 µM (active) | 5.26 µM (active) | 5.9 µM (active) | 18.7 µM (active)
